Screening results as filed in PubChem BioAssay.
Hits are enriched below; roughly 11% of the tested compounds scored in any of these assays.
PLK1 PBD inh: inhibitors of human PLK1 polo-box domain binding; Plk1 PBD binding of FITC phosphopeptide, fluorescence polarization; AID 720504; Potency, µM, for inactives: max response, negative = inhibition, usual class: inhibitors; P53350; 360,000 tested, 2.8% active; further: series mostly up to about 57 µM; on the % scale 0 is the no-effect control and ±100 the full control effect; nearly all actives have a fitted effect of over 65% in size
JMJD2A Tudor: inhibitors of human JMJD2A Tudor domain; O75164; AlphaScreen JMJD2A-Tudor / H3K4me3 peptide binding; Potency, µM (top dose mostly 114 µM), for inactives: at the highest dose activity change, negative = inhibition, usual class: inhibitors; 390,000 tested, 4.4% active; AID 504339; further: on the % scale 0 is the no-effect control and ±100 the full control effect; nearly all actives have a fitted effect of over 50% in size
VDR inhibitor: blocks the human vitamin D receptor. AID 504847. P11473. 400,000 tested, 0.93% active. Potency, µM, without a hit: max response, negative = inhibition, usual class: inhibitors. VDR-SRC2-3 peptide fluorescence polarization, 2 h; further: on the % scale 0 is the no-effect control and ±100 the full control effect
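Measured by FP: displacement of SRC2-3 coactivator peptide from VDR by library compounds, following a two-hour ambient incubation.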
G9a block: blocks human histone lysine methyltransferase G9a; 350,000 tested, 8.8% active; Potency, µM (highest dose often 102 µM), for the others: at the highest dose activity, negative = inhibition, actives largely listed as inhibitors; G9a H3K9 monomethylation, AlphaScreen, 2 h; Q96KQ7; AID 504332; further: on the % scale 0 is the no-effect control and ±100 the full control effect; nearly all actives have a fitted effect of over 75% in size
Target sequence (Q96KQ7 913-1193 limits assumed): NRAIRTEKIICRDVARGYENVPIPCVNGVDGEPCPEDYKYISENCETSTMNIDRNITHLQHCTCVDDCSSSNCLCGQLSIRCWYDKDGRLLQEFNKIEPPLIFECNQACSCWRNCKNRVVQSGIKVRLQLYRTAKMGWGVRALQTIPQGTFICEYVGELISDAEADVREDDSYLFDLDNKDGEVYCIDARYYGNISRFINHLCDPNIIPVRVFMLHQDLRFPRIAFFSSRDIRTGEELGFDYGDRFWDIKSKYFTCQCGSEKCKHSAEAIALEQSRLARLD
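Signal arises when biotinylated H3K9 peptide, once monomethylated, bridges streptavidin donor and antibody-captured acceptor beads. Enzyme at 20 nM was preincubated 15 min with test compounds; peptide 500 nM and SAM 20 uM then reacted for 2 h.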
HP1b chromo inh: HP1-beta chromodomain-methylated histone interaction inhibition; AlphaScreen HP1-beta / biotin-H3K9me3 peptide binding; Potency, µM (highest dose often 114 µM), for inactives: at the top dose activity change, negative = inhibition, most hits filed as inhibitors; AID 540317; 390,000 tested, 0.56% active; further: nearly all actives have a fitted effect of over 70% in size
Target sequence (P83916 whole entry, looked up): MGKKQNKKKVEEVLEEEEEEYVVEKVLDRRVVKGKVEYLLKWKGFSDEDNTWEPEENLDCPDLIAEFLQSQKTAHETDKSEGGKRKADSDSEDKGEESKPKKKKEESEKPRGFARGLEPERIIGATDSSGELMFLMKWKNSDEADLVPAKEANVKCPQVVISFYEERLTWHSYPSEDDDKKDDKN
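Compound inhibition of the preformed complex between 50 nM HP1-beta and 50 nM biotinylated H3K9me3 peptide was read by AlphaScreen. Buffer was PBS pH 7.4 with 0.01% Tween-20. Incubations ran 30 min at room temperature, with 10 ug/mL donor/acceptor beads.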
BAZ2B block: inhibitors of human BAZ2B bromodomain. AlphaScreen BAZ2B-H3K14Ac peptide displacement. Potency, µM (titrated, usually from 114 µM), without a hit: at the highest dose activity change, negative = inhibition, most hits filed as inhibitors. 360,000 tested, 4.4% active. AID 504333; further: on the % scale 0 is the no-effect control and ±100 the full control effect; nearly all actives have a fitted effect of over 60% in size
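In this displacement format the biotinylated H3(5-23) peptide acetylated at Lys14 serves as ligand at 50 nM, with BAZ2B at 50 nM in PBS pH 7.4 containing 0.01% Tween-20. Donor and acceptor beads are 10 ug/mL final.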
Active calls of the source: *; ? = inconclusive; / = no result given; ! = not active in a repeat; [ ] = another dose, or the depositor's remark. The call rests on the fitted dose curve; in most records, active means well fitted curve in the direction sought with a large enough effect; inconclusive means small, poorly fitted or top-dose-only effect, or another doubt; inactive means no such curve, though single readings can be large; an effect the other way counts as inactive or inconclusive. Potency means the concentration at half of the fitted maximal effect.

SMILES	PLK1 PBD inh	JMJD2A Tudor	VDR inhibitor	G9a block	HP1b chromo inh	BAZ2B block
CN(C)C(=O)CCc1ccc2c3c([nH]c2c1)[C@]1(CCc2ccccc2)[C@@H](C(=O)N2CCCCC2)C[C@H](CC(=O)NC(C)(C)C)C(=O)N1CC3	-14.3%	-29.7%	-13.5%	/	15.3%	/
Cc1ccc(NC(=O)Cn2c(=O)n(CCc3ccccc3)c(=O)c3c4c(sc32)CCCC4)c(C)c1	/	-12.3%	-12.8%	-4.2%[59 µM]	11.7%	3.8%
Cc1c(NC(=O)C(=O)/C=C(\O)c2ccc(Cl)cc2)c(=O)n(-c2ccccc2)n1C	0.2%	12.6µM*	-2.7%	-18.0%[59 µM]	-1.3%	?
Cc1ccc(-c2nc(CS(=O)CC(=O)N3CCN(c4ccc(F)cc4)CC3)c(C)o2)cc1 (stereo not drawn)	-3.7%	?	?	14.1µM*!	46.5%	28.2µM*!
COc1cccc(C(=O)OCC(=O)Nc2sc3c(c2C(N)=O)CCC3)c1O	?	?	1.4%	?	-1.9%	50.1µM*
COc1cc(-c2noc(C)c2/C=C/c2ccc(C(=O)O)cc2)cc(OC)c1OC	-18.2%	70.8µM*	?	/	3.0%	?
CCN(CC)C(=O)CSc1n[nH]c(=O)n1CCc1ccccc1	-9.9%	-10.6%	-7.6%	4.9%	9.9%	4.7%
Cc1nn2c(=O)cc(COC(=O)c3cccc(NC(=O)c4ccc(F)cc4)c3)nc2s1	/	-17.9%	0.9%	1.2%[59 µM]	22.6%	1.1%
O=C(c1ccccc1)c1c[nH]c(C(=O)NCCCn2ccnc2)c1	-7.1%	-10.2%	-0.3%	27.3%[12.7 µM]	13.1%	-14.5%
Cc1cccc(N2CCN(C(=O)CCC(=O)NNc3nc4ccccc4c4nc(C)nn34)CC2C)c1 (stereo not drawn)	/	-6.7%	5.4%	1.9%[59 µM]	42.5%	?
Cc1cc2c(SCC(=O)Nc3cccc(O)c3)ncnc2s1	?	50.1µM*	-7.0%	/	5.3%[57 µM]	/
CCc1ccc(NC(=O)C2CCN(S(=O)(=O)c3c(C)noc3/C=C/c3ccco3)CC2)cc1	/	-22.0%	?	-4.5%[59 µM]	12.9%	/
COc1ccccc1-c1cc(C(=O)NCCc2ccccc2)no1	26.7µM*	?	-14.4%	9.0%[59 µM]	30.8%	2.6%
N#Cc1ccc(NC(=S)NC(=O)CCc2ccc(S(=O)(=O)N3CCOCC3)cc2)cc1	-6.5%	-20.1%	-11.4%	?	5.5%	-22.0%
CC(=O)OCCCNc1cc(Sc2ccc(Cl)cc2)c2nonc2c1[N+](=O)[O-]	1.19µM*	-19.3%	10µM*	?	4.7%	-19.4%
CCC(=O)Nc1sc2c(c1C(=O)Nc1ccc(Br)cc1)CCCCC2	/	?	14.1µM*	?	22.2%	-17.7%
CCOc1ccc(S(=O)(=O)N2CCCCC2)cc1NC(=O)CC1OC(=O)c2ccccc21 (stereo not drawn)	-3.6%	-4.1%	8.8%	-10.0%	27.5%	0.9%
O=C(O)/C(=C\c1ccc(Cl)cc1)c1ccc(S(=O)(=O)N2CCCC2)s1	-2.8%	-24.1%	-9.8%	?	7.1%	?
O=C(CCN1C(=O)[C@@H]2Cc3ccccc3CN2C1=O)N[C@H](Cc1ccccc1)C(=O)O	-2.9%	-8.2%	7.1%	/	25.6%	4.0%
COc1ccc2c(C)cc(=S)[nH]c2c1	10.6µM*	-15.8%[11.4 µM]	-3.7%	39.8µM*	14.7%	-26.8%
O=C(CCS(=O)(=O)c1ccccc1)N(CCCN1CCOCC1)c1nc2ccccc2s1	?	-4.1%	?	39.8µM*	54.9%	-17.0%
Cc1sc(N)nc1-c1ccc2c(c1)OCCO2	?	-26.2%	-17.3%	35.5µM*	1.4%	-4.6%
CC(C)c1ccc2oc(-c3ccc(NC(=O)c4ncn[nH]4)cc3)nc2c1	-7.7%	39.8µM*	-18.4%	5.5%[12.7 µM]	11.7%	35.5µM*
COc1ccc(C(=O)N2CCC3(CC2)CN(c2ncccn2)C3)cc1	/	/	-1.0%	4.1%[12.7 µM]	/	/
